KB-3-1 cytotox: kills parental KB-3-1 adenocarcinoma cells; KB-3-1 viability, CellTiter-Glo ATP luminescence, 72 h; Potency, µM (highest dose often 46.1 µM), usual class: cytotoxic; 400,000 tested, 1.4% active; AID 1347075; also: nearly all actives have a fitted effect of over 60% in size
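Multi-concentration cytotoxicity screen in KB-3-1 cells grown in DMEM lacking phenol red with 10% FBS. After 72 h at 37 °C with compound, ATP-dependent luminescence was recorded.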
KB-V1 MDR tox: KB-V1 MDR subline cytotoxicity | Potency, µM (doses to about 46.1 µM), actives largely listed as cytotoxic | AID 1347076 | 400,000 tested, 3.4% active | KB-V1 MDR cells viability, CellTiter-Glo, 72 h; also: nearly all actives have a fitted effect of over 60% in size
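Drug-selected KB-V1 cells, grown in DMEM lacking phenol red with 10% FBS, receive compound titrations; after three days at 37 degrees C, surviving cell ATP is quantified by CellTiter-Glo luminescence and responses normalized and curve-fitted.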
HT1080NT lethal: kills 2HG-producing HT-1080-NT fibrosarcoma cells; HT-1080-NT fibrosarcoma viability, CellTiter-Glo ATP luminescence, 48 h; Potency, µM (top dose mostly 46.1 µM), without a hit: top-dose activity, negative = less viability, hits mostly cytotoxic; 360,000 tested, 1.6% active; AID 686970;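 also: NT is the 2HG producing partner of a matched IDH1 knockdown line; 0% = DMSO-treated cells and -100% = media-only wells without cells; nearly all actives have a fitted effect of over 55% in size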
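Luminescent CellTiter-Glo readout after 48 hours of compound exposure at 37 degrees C defined viability of HT-1080-NT cells. Activity was normalized to DMSO wells and cell-free media wells; concentration-response curves were fitted and assigned curve classes.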
HT1080 IDH1KD tx: toxicity to HT-1080 IDH1 knockdown cells (counter line). HT-1080 IDH1 knockdown viability, ATP luminescence, 48 h. Potency, µM (doses to about 46.1 µM), for the others: top-dose activity, negative = toxicity, hits mostly cytotoxic. 360,000 tested, 2% active;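 also: 0% = DMSO wells and -100% = cell-free medium wells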
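After a 2 h attachment period, IDH1KD HT-1080 cells took pin-transferred compound for 48 h at 37 °C; ATP-based luminescence after 10 min room-temperature reagent incubation reported viability.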
DT40 TDP1 CPT: DT40-hTDP1 cell growth loss with CPT; chicken DT40 Tdp1-/-;hTDP1 cells + 20 nM CPT, ATP luminescence, 48 h; Potency, µM (titrated, usually from 46.2 µM), without a hit: at the top dose activity change, negative = growth inhibition, actives largely listed as inhibitors; 420,000 tested, 12% active; also: nearly all actives have a fitted effect of over 55% in size
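Chicken DT40 Tdp1-/- cells stably complemented with human TDP1 were seeded at 400 cells/well in medium containing 20 nM camptothecin, exposed to pin-transferred compounds, and grown at 37 °C for at least 48 hr. Viability was read as ATP luminescence.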
DT40 TDP1 no CPT: qHTS for Inhibitors of human tyrosyl-DNA phosphodiesterase 1 (TDP1): qHTS in cells in absence of CPT; Potency, µM (doses to about 46.2 µM), inactives show at the top dose activity change, negative = growth inhibition, usual class: inhibitors; DT40 Tdp1-/- hTDP1 cells, no CPT, ATP luminescence, 48 h; 420,000 tested, 15% active; AID 686978, 2013; also: nearly all actives have a fitted effect of over 55% in size
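Chicken DT40 Tdp1-/- cells stably complemented with human TDP1 were seeded at 400 cells/well with DMSO in place of 20 nM camptothecin. After compound pinning, cells grew at least 48 hr at 37 °C; viability read by CellTiter-Glo luminescence.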
The depositor's hits bear a star; i = inactive; ? = inconclusive; · = no result given; [ ] = another dose, or the depositor's remark. In the library only some 19% were active in any assay of this set; here they are far more common. Calls follow the shape of the dose curve; as a rule, active = well fitted curve in the direction sought with a large enough effect; inconclusive = small, poorly fitted or top-dose-only effect, or another doubt; inactive = no such curve, though single readings can be large; an effect the other way counts as inactive or inconclusive. Unless noted, % is scaled to controls: 0 for no effect and ±100 for the full control effect; potency is read from the fitted curve at half-maximal effect.

SMILES	KB-3-1 cytotox	KB-V1 MDR tox	HT1080NT lethal	HT1080 IDH1KD tx	DT40 TDP1 CPT	DT40 TDP1 no CPT
CCOc1ccccc1OCC(=O)OCC(=O)c1c(N)n(CC(C)C)c(=O)n(C)c1=O	i	i	-15%	-18%	?	18µM*
CCOc1ccc(NC(=O)c2cccc(NC(C)=O)c2)cc1S(=O)(=O)N1CCCC1	i	i	-2%	-5%	?	?
Cc1cc(C)c(C)c(S(=O)(=O)N2CCN(c3ncnc4sc(C)c(C)c34)CC2)c1C	·	·	-2%	-1%	-24%	?
CC(C)CCNC(=O)c1ccc(NC(=O)N2CCCCc3ccccc32)cc1	i	?	·	·	5%	4%
O=C(NCC(c1cccnc1)N1CCN(Cc2ccccc2)CC1)C(=O)Nc1cccc(F)c1 (stereo not given)	i	i	·	·	26µM*	23µM*
Cc1ccc(F)c(S(=O)(=O)NC(=O)C2(C)CCN2C(=O)Cc2cc(F)ccc2F)c1 (stereo not given)	i	i	17%	5%	2%	0%
COc1cccc(CNC(=O)c2oc3ccc4c(c3c2C)C(=O)CC(C)(C)O4)c1OC	·	·	·	·	?	16µM*
COc1ccccc1CNCC(=O)Nc1cc(S(=O)(=O)N2CCOCC2)ccc1Cl	i	?	3%	11%	?	16µM*
CCN(CC)S(=O)(=O)c1ccc2c3c(cccc13)C(=O)N2	i	i	-6%	0%	-17%	?
N#Cc1ccsc1NC(=O)CCc1ccccc1	?	?	?	?	?	21µM*
CSc1ncc2c(n1)-c1cc(C)ccc1SC2	?	i	?	?	2.6µM*	5.2µM*
N#Cc1c2c(c(Cl)n3c1nc1ccccc13)CCCC2	i	i	·	·	0.71µM*	0.89µM*
CCOc1ccccc1N1CC(C(=O)Nc2cccc(S(=O)(=O)N3CCCCC3)c2)CC1=O (stereo not given)	i	i	-11%	-4%	?	23µM*
CCOc1ccc2nc(NC(=O)c3cccnc3)sc2c1	?	?	18%	5%	-22%	-12%
Cc1ccc(N(CC(C)C)S(=O)(=O)c2nnc(NC(=O)c3ccco3)s2)cc1	·	·	·	·	?	18µM*
c1nc2sc3c(c2c2nnnn12)CCC3	i	i	1%	2%	-6%	-5%
COc1cc2oc(=O)c(CC(=O)NCCc3ccccc3F)c(C)c2cc1OC	i	i	·	·	1%	-16%
O=C(NC1CCCN(C2Cc3ccccc3C2)C1)c1ccc(F)cc1Cl (stereo not given)	i	i	0%	-14%	-27%	2%
CCCSc1ccc([C@@H]2[C@H]3C(=O)N(CC)C(=O)[C@H]3[C@]3(C(=O)OC)CCCN23)cc1	i	i	6%	1%	?	?
COc1ccc(Nc2cc(C)c3ccc(O)cc3n2)cc1	i	?	11%	-18%	23µM*	16µM*
Cc1ccc2cc(CN(Cc3ccco3)C(=S)NCC3CCCO3)c(=O)[nH]c2c1C (stereo not given)	i	4.1µM*	5%	7%	18µM*	26µM*
O=C(Nc1ccc(N2CCN(C(=O)c3ccccc3F)CC2)cc1)c1cncc(Br)c1	·	·	2%	-15%	?	18µM*
CCOC(=O)c1ccc(NC(=O)CCS(=O)(=O)c2ccc(Br)s2)cc1	i	i	-2%	-4%	?	18µM*
CCc1ccc2nc(N(CCN(C)C)C(=O)/C=C/c3cccs3)sc2c1	?	?	-4%	?	?	?
Cc1ccccc1NC(=O)CCNS(=O)(=O)c1cccc2nsnc12	i	i	15%	19%	-10%	-18%
SMILES	KB-3-1 cytotox	KB-V1 MDR tox	HT1080NT lethal	HT1080 IDH1KD tx	DT40 TDP1 CPT	DT40 TDP1 no CPT
Cc1ccc(C2CC(c3cccc(Cl)c3)n3nc(N)nc3N2)cc1 (stereo not given)	i	i	15%	9%	15µM*	18µM*
Cc1cc(C)c(NC(=O)CN(C)CC(=O)Nc2cccc(S(=O)(=O)N(C)c3ccccc3)c2)c(C)c1	i	?	-11%	-18%	?	23µM*
Cc1ccc(N2C(=O)CC(N(CCc3ccccc3)C(=S)Nc3ccc(N(C)C)cc3)C2=O)cc1 (stereo not given)	i	i	-8%	?	18µM*	?
CCOc1ccc(Oc2ccccc2NC(=O)C2=COCCO2)cc1	i	?	0%	1%	16µM*	?
C(=C\c1cccc2ccccc12)/c1nnc(-c2cccs2)o1	i	i	-2%	-17%	29µM*	?
CCCCNC(=O)c1nc(-c2cc3ccccc3[nH]2)oc1-c1ccccc1	i	8.2µM*	-16%	-9%	?	16µM*
CCOC(=O)N1CCN(Cc2cc(=O)oc3ccc4ccccc4c23)CC1	i	i	2%	1%	23µM*	?
O=C(CSc1nnc(CN2CCCC2)n1-c1ccccc1)c1ccc2c(c1)OCO2	i	i	7%	6%	?	16µM*
COc1ccc2c3c(cccc13)C(=O)CC2	i	?	?	?	18µM*	21µM*
CCOC(=O)C(C(C)=O)c1c(Br)c(O)c(O)c2c(C(=O)c3ccc(C)cc3)coc12 (stereo not given)	i	21µM*	8.9µM*	8.9µM*	2.9µM*	2.6µM*
CCCCCn1nc(C(=O)N(CC(C)C)c2c(N)n(CCCC)c(=O)[nH]c2=O)c2ccccc2c1=O	i	i	-14%	-11%	0%	-3%
